According to PubChem BioAssay (NCI):
This is part of a sample that, as a whole, favours compounds with a hit. Of some 79,000 tested, about 15% had one in any assay. The source made the active and inactive calls. Cut-off read from the data, not from the text of the source: active = growth inhibition above about 70%; inactive = the rest.

Key:
[1] = NCI Yeast Anticancer Drug Screen. Data for the rad52 strain (AID 147);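 note: 0% = growth of vehicle-treated control cultures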; conditions: S. cerevisiae rad52 mutant growth inhibition, active compounds read high
Method in brief: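 Vehicle-treated cultures served as the reference for growth inhibition of compound-exposed yeast bearing a DNA repair mutation.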

[2] = NCI Yeast Anticancer Drug Screen. Data for the wt1 strain (AID 149);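 note: 0% = growth of vehicle-treated wt1 cultures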; conditions: S. cerevisiae wt1 strain (SPY 50644) growth inhibition, active compounds read high
Method in brief: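 Vehicle-normalised growth inhibition; strain wt1; compound exposure.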

[3] = NCI Yeast Anticancer Drug Screen. Data for the rad50EPP+ strain (AID 151);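 note: 0% = growth of vehicle-treated control cultures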; conditions: S. cerevisiae rad50 mutant strain, active compounds read high
Method in brief: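 In this screen, rad50EPP+ yeast were exposed to compounds. Growth inhibition was scored against vehicle-treated controls.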

[4] = NCI Yeast Anticancer Drug Screen. Data for the mgt1 strain (AID 153); conditions: S. cerevisiae mgt1 mutant growth inhibition, active compounds read high
Method in brief: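 mgt1 strain exposed; growth vs vehicle control recorded as inhibition.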

[5] = NCI Yeast Anticancer Drug Screen. Data for the rad50 strain (AID 155);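 note: 0% = growth of vehicle-only cultures of the same strain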; conditions: S. cerevisiae rad50 strain growth inhibition, active compounds read high
Method in brief: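 A DNA repair-deficient yeast mutant serves as the test organism; compound-induced growth inhibition is calculated against vehicle-treated cells.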

[6] = NCI Yeast Anticancer Drug Screen. Data for the mec2-1 strain (AID 157); conditions: S. cerevisiae mec2-1 strain, active compounds read high
Method in brief: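 Vehicle-treated cultures served as reference for growth inhibition of compound-exposed mec2-1 yeast.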

[7] = NCI Yeast Anticancer Drug Screen. Data for the rad14 strain (AID 159);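 note: 0% = growth of vehicle-treated control cultures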; conditions: S. cerevisiae rad14 strain growth inhibition, active compounds read high
Method in brief: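 Vehicle-treated cultures served as the baseline for growth inhibition of a DNA repair-mutant yeast strain exposed to each compound.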

[8] = NCI Yeast Anticancer Drug Screen. Data for the sgs1 mgt1 strain (AID 161);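 note: 0% = growth of cultures given vehicle only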; conditions: S. cerevisiae sgs1 mgt1 strain, active compounds read high
Method in brief: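 Read-out: growth inhibition vs vehicle controls. Cells: mutant yeast strain deficient in DNA damage repair.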

[9] = NCI Yeast Anticancer Drug Screen. Data for the CLN2oe strain (AID 163);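 note: 0% = growth of vehicle-only control cultures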; conditions: S. cerevisiae CLN2oe strain, active compounds read high
Method in brief: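 Inhibition relative to vehicle-treated yeast is reported. Cells: strain with genetic alteration in cell-cycle control, grown with compound.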

[10] = NCI Yeast Anticancer Drug Screen. Data for the cln2 rad14 strain (AID 165);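 note: 0% = growth equal to vehicle treated cultures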; conditions: S. cerevisiae cln2 rad14 strain, active compounds read high
Method in brief: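 Each compound was tested on cln2 rad14 yeast. Inhibition of growth was calculated against vehicle-exposed controls.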

[11] = NCI Yeast Anticancer Drug Screen. Data for the bub3 strain (AID 167); conditions: S. cerevisiae bub3 mutant strain, active compounds read high
Method in brief: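 Inhibition values come from growth of compound-treated mutant yeast normalised to vehicle-treated controls.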

[12] = NCI Yeast Anticancer Drug Screen. Data for the wt2 strain (AID 169);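 note: 0% = growth of vehicle-treated yeast cultures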; conditions: S. cerevisiae wt2 strain growth inhibition, active compounds read high
Method in brief: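 Inhibition of yeast growth was determined after compound treatment, normalised to controls receiving only vehicle.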

[13] = NCI Yeast Anticancer Drug Screen. Data for the sgs1 strain (AID 173);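 note: 0% = growth of vehicle-only control cultures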; conditions: S. cerevisiae sgs1 mutant, active compounds read high
Method in brief: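 Screen format: yeast with repair or checkpoint alterations, compound exposure, growth read relative to vehicle.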

[14] = NCI Yeast Anticancer Drug Screen. Data for the mlh1 rad18 strain (AID 175); conditions: S. cerevisiae mlh1 rad18 strain growth inhibition, active compounds read high
Method in brief: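 Vehicle-treated cultures served as the reference for growth inhibition in a yeast strain carrying DNA damage repair alterations exposed to each compound.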

[15] = NCI Yeast Anticancer Drug Screen. Data for the rad18 strain (AID 177); conditions: S. cerevisiae rad18 mutant growth inhibition, active compounds read high
Method in brief: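 Test articles were incubated with altered yeast defective in DNA damage repair. Results are given as inhibition of growth versus vehicle.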

[16] = at 5.0 µM (retest, dose inferred, filed as 0.5)
[17] = at 50.0 µM (retest, dose inferred, filed as 5.0)

Measured: growth inhibition

c1cc(-c2sc(-c3ccncc3)c(-c3ccncc3)c2-c2ccncc2)ccn1
inactive: [1]; at 1.2 µM 4% | [1]; at 3.7 µM 17% | [1]; at 11.0 µM 63% | [2]; at 1.2 µM 2% | [2]; at 3.7 µM -1% | [2]; at 11.0 µM 0% | [2]; at 33.0 µM 12% | [2]; at 100.0 µM 58% | [3]; at 1.2 µM 5% | [3]; at 3.7 µM 18% | [3]; at 11.0 µM 34% | [3]; at 33.0 µM 68% | [4]; at 1.2 µM 0% | [4]; at 3.7 µM 2% | [4]; at 11.0 µM 2% | [4]; at 33.0 µM 25% | [5]; at 1.2 µM 10% | [5]; at 3.7 µM 19% | [5]; [16] 12% | [5]; at 11.0 µM 69% | [6]; at 1.2 µM 3% | [6]; at 3.7 µM 3% | [6]; [16] -5% | [6]; at 11.0 µM 11% | [6]; at 33.0 µM 46% | [6]; [17] 0% | [6]; at 50.0 µM 21.1% | [7]; at 1.2 µM 3% | [7]; at 3.7 µM -4% | [7]; at 11.0 µM 5% | [7]; at 33.0 µM 26% | [8]; [16] -5% | [8]; [17] 50% | [8]; at 50.0 µM 46.8% | [9]; at 1.2 µM -7% | [9]; at 3.7 µM 1% | [9]; at 11.0 µM -1% | [9]; at 33.0 µM 25% | [10]; [16] -48% | [10]; [17] 5% | [10]; at 50.0 µM 45.6% | [11]; at 1.2 µM 1% | [11]; at 3.7 µM 7% | [11]; [16] -12% | [11]; at 11.0 µM 25% | [11]; at 33.0 µM 54% | [11]; [17] 18% | [11]; at 50.0 µM 51.1% | [12]; at 1.2 µM 0% | [12]; at 3.7 µM 0% | [12]; at 11.0 µM 0% | [12]; at 33.0 µM 17% | [13]; at 1.2 µM 3% | [13]; at 3.7 µM 7% | [13]; at 11.0 µM 15% | [13]; at 33.0 µM 42% | [14]; [16] 2% | [14]; [17] 46% | [15]; at 1.2 µM 10% | [15]; at 3.7 µM -1% | [15]; at 11.0 µM 6% | [15]; at 33.0 µM 23%
active: [1]; at 33.0 µM 91% | [1]; at 100.0 µM 97% | [3]; at 100.0 µM 82% | [4]; at 100.0 µM 87% | [5]; at 33.0 µM 90% | [5]; [17] 81% | [5]; at 50.0 µM 96.3% | [5]; at 100.0 µM 96% | [6]; at 100.0 µM 93% | [7]; at 100.0 µM 75% | [9]; at 100.0 µM 89% | [11]; at 100.0 µM 89% | [12]; at 100.0 µM 79% | [13]; at 100.0 µM 77% | [14]; at 50.0 µM 79.7% | [15]; at 100.0 µM 86%
